Test results from PubChem BioAssay (NCATS).
Results filed as inconclusive are left out. Activity calls are given as the source filed them. The call rests on the fitted dose curve; in most records, active means well fitted curve in the direction sought with a large enough effect; inconclusive means small, poorly fitted or top-dose-only effect, or another doubt; inactive means no such curve, though single readings can be large; an effect the other way counts as inactive or inconclusive.

What was measured:
[1] = S16 Schwann cell viability assay (CellTiter-Glo assay) (AID 624031); further: nearly all actives have a fitted effect of over 70% in size
Method in brief: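 Untransfected S16 rat Schwann cells; compound 24 h, 37 °C/5% CO2; CellTiter-Glo ATP luminescence. % activity vs no-cell wells and DMSO controls (0%); concentration-effect curves classed by r2, response magnitude, activity.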

AS120 = test: qHTS profiling for inhibitors of Plasmodium falciparum proliferation (AID 504749); further: nearly all actives have a fitted effect of over 60% in size; settings: P. falciparum in erythrocytes, SYBR Green DNA, 72 h; series mostly up to 28.7 µM
Method in brief: (§1)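 Fluorescence of SYBR Green-bound parasite DNA, read at 485/535 nm, served as the growth measure. Infected erythrocytes were cultured with compound 72 h; artemisinin (0.29 uM) and DMSO wells defined the normalization range.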

ATS189 = test: as above; settings: P. falciparum in erythrocytes, SYBR Green DNA, 72 h; series mostly up to 28.7 µM
Method in brief: as §1

CP194 = test: as above; settings: P. falciparum in erythrocytes, SYBR Green DNA, 72 h; series mostly up to 28.7 µM
Method in brief: as §1

CP201 = test: as above; settings: P. falciparum in erythrocytes, SYBR Green DNA, 72 h; series mostly up to 28.7 µM
Method in brief: as §1

CP203 = test: as above; settings: P. falciparum in erythrocytes, SYBR Green DNA, 72 h; series mostly up to 28.7 µM
Method in brief: as §1

CP215 = test: as above; settings: P. falciparum in erythrocytes, SYBR Green DNA, 72 h; series mostly up to 28.7 µM
Method in brief: as §1

CP217 = test: as above; settings: P. falciparum in erythrocytes, SYBR Green DNA, 72 h; series mostly up to 28.7 µM
Method in brief: as §1

CP237 = test: as above; settings: P. falciparum in erythrocytes, SYBR Green DNA, 72 h; series mostly up to 28.7 µM
Method in brief: as §1

CP252 = test: as above; settings: P. falciparum in erythrocytes, SYBR Green DNA, 72 h; series mostly up to 28.7 µM
Method in brief: as §1

CP265 = test: as above; settings: P. falciparum in erythrocytes, SYBR Green DNA, 72 h; series mostly up to 28.7 µM
Method in brief: as §1

CP268 = test: as above; settings: P. falciparum in erythrocytes, SYBR Green DNA, 72 h; series mostly up to 28.7 µM
Method in brief: as §1

CP291 = test: as above; settings: P. falciparum in erythrocytes, SYBR Green DNA, 72 h; series mostly up to 28.7 µM
Method in brief: as §1

CP305 = test: as above; settings: P. falciparum in erythrocytes, SYBR Green DNA, 72 h; series mostly up to 28.7 µM
Method in brief: as §1

CP325 = test: as above; settings: P. falciparum in erythrocytes, SYBR Green DNA, 72 h; series mostly up to 28.7 µM
Method in brief: as §1

HB3 = test: as above; settings: P. falciparum in erythrocytes, SYBR Green DNA, 72 h; series mostly up to 28.7 µM
Method in brief: as §1

PC15 = test: as above; settings: P. falciparum in erythrocytes, SYBR Green DNA, 72 h; series mostly up to 28.7 µM
Method in brief: as §1

SC27B = test: as above; settings: P. falciparum in erythrocytes, SYBR Green DNA, 72 h; series mostly up to 28.7 µM
Method in brief: as §1

TAB109 = test: as above; settings: P. falciparum in erythrocytes, SYBR Green DNA, 72 h; series mostly up to 28.7 µM
Method in brief: as §1

DIV30 = test: as above; settings: P. falciparum in erythrocytes, SYBR Green DNA, 72 h; series mostly up to 28.7 µM
Method in brief: as §1

Measured: Potency
Potency means the concentration at half of the fitted maximal effect.

CC[C@H](C)[C@H]1O[C@]2(CC[C@@H]1C)C[C@@H]1C[C@@H](C/C=C(\C)[C@H](O[C@@H]3C[C@H](OC)[C@H](O[C@@H]4C[C@H](OC)[C@@H](O)[C@H](C)O4)[C@H](C)O3)[C@@H](C)/C=C/C=C3\CO[C@@H]4[C@H](O)C(C)=C[C@@H](C(=O)O1)[C@]34O)O2
active: [1] 12.8 µM | AS120 1 µM | ATS189 0.891 µM | CP194 1.35 µM | CP201 1.51 µM | CP203 1.51 µM | CP215 1.35 µM | CP217 0.794 µM | CP237 2.24 µM | CP252 0.794 µM | CP265 0.794 µM | CP268 1.69 µM | CP291 1.51 µM | CP305 1.69 µM | CP325 1.35 µM | HB3 2 µM | PC15 2.82 µM | SC27B 1 µM | TAB109 1.26 µM

CC(C)C[C@@H](NC(=O)[C@@H](Cc1ccccc1)NC(=O)c1cnccn1)B(O)O
inactive: [1]
active: AS120 0.1 µM | ATS189 0.112 µM | CP194 0.426 µM | CP201 0.536 µM | CP203 0.338 µM | CP215 0.675 µM | CP217 0.112 µM | CP237 0.0891 µM | CP252 0.0891 µM | CP265 0.141 µM | CP268 0.135 µM | CP291 0.151 µM | CP305 0.757 µM | CP325 0.151 µM | DIV30 0.338 µM | HB3 0.0794 µM | PC15 0.316 µM | SC27B 0.141 µM | TAB109 0.0708 µM

O=C1NC(=O)C2C3C=CC(C3)C12 (stereo not given)
not listed: [1]
inactive: all other assays above

C=C1C(n2cnc3c(=O)[nH]c(N)nc32)C[C@H](O)[C@H]1CO (stereo not given in full)
not listed: CP203 | CP268 | CP291 | CP305 | CP325 | PC15 | TAB109
inactive: all other assays above

O=C(O)Cc1sc(-c2ccc(Cl)cc2)nc1-c1ccccc1
not listed: CP215
inactive: all other assays above

C[N+]12CCCC[C@@H]1CCC(=C(c1cccs1)c1cccs1)C2 (stereo not given in full)
active: AS120 10 µM | CP203 16.9 µM | CP215 15.1 µM | CP217 7.94 µM | CP268 15.1 µM | CP291 15.1 µM | CP305 10.7 µM | DIV30 12 µM | TAB109 2.51 µM
inactive: [1]

C[C@@H]1CC2C3CCC4=CC(=O)C=C[C@]4(C)[C@@]3(F)[C@@H](O)C[C@]2(C)[C@@]1(O)C(=O)COC(=O)c1cccc(S(=O)(=O)O)c1 (stereo not given in full)
inactive: all assays above
